Active and inactive are the calls of the source. The calls were made as follows: active = hit-call score of the fitted dose curve at least 0.9, where 1 is the maximum; inactive = score below 0.9.
Columns and labels:
[1] = ATG_AP_1_CIS: Attagene CIS-FACTORIAL HepG2 Assay for human Activator Protein 1 (AP-1) (AID 2282931); conditions: HepG2 Attagene cis-factorial AP-1 reporter mRNA; actives raise or lower the signal
How it was run: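 Multiplexed HepG2 reporter assay, 24 h dosing. mRNA induction detected by RT-PCR plus capillary electrophoresis. Activity fitted in both directions against DMSO.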

[2] = ATG_AP_2_CIS: Attagene CIS-FACTORIAL HepG2 Assay for human Activator Protein 2 (AP-2) (AID 2282932); conditions: HepG2 AP-2 cis-reporter, Attagene transcription factor profiling; actives raise or lower the signal
How it was run: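 Cells (HepG2) transfected with promoter-driven reporter constructs, treated 24 h. Total RNA reverse-transcribed, reporter cDNA PCR-amplified, FAM-labelled by primer extension, digested, resolved by capillary electrophoresis. Activity fitted both directions versus DMSO.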

[3] = ATG_BRE_CIS: Attagene CIS-FACTORIAL HepG2 Assay for human Bone Morphogenetic Protein (BMP) Response Element (BRE) (AID 2282933); conditions: HepG2 BMP response element reporter, Attagene transcription factor profiling; actives raise or lower the signal
How it was run: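 Gain- or loss-of-signal was derived by bidirectional fitting against DMSO controls. The signal came from reporter mRNA, measured by RT-PCR and capillary electrophoresis, in HepG2 cells transiently carrying multiple reporter units and dosed for 24 h.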

[4] = target: Retinoic acid receptor alpha (Homo sapiens) (UniProt P10276); assay: ATG_DR5_RAR_CIS: Attagene CIS-FACTORIAL HepG2 Assay for human Retinoic Acid Receptor Alpha (RARE), DR5 submotif (AID 2282934); conditions: HepG2 Attagene cis-factorial RARE DR5 reporter, mRNA; actives raise or lower the signal;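 as to AC50: reporter responds to endogenous RAR alpha beta and gamma in HepG2 not RARA alone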
Sequence of Retinoic acid receptor alpha (Homo sapiens) (P10276 whole entry, looked up): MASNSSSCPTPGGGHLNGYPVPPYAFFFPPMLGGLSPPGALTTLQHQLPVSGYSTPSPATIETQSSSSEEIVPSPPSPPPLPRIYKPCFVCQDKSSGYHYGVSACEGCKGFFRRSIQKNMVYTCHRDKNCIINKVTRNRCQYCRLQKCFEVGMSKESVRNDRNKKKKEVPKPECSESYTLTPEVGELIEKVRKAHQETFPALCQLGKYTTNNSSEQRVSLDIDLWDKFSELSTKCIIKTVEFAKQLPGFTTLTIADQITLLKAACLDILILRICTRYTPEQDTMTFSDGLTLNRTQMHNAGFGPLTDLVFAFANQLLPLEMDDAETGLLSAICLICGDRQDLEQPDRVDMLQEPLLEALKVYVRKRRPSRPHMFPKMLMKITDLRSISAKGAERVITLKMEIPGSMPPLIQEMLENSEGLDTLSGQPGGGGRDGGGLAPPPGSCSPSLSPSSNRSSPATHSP
How it was run: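 HepG2 cells transiently transfected with multiplexed reporter units under cis (DR5 RARE) promoters, so endogenous transcription factor activity is measured. After 24 h compound exposure, reporter mRNA is quantified by RT-PCR with fluorescent labelling and capillary electrophoresis; bidirectional fitting versus DMSO.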

[5] = target: Transcription factor E2F1 (Homo sapiens) (UniProt Q01094); assay: ATG_E2F_CIS: Attagene CIS-FACTORIAL HepG2 Assay for human E2F Transcription Factor 1 (AID 2282935); conditions: HepG2 Attagene cis-reporter, E2F reporter RNA transcripts; actives raise or lower the signal
Sequence of Transcription factor E2F1 (Homo sapiens) (Q01094 whole entry, looked up): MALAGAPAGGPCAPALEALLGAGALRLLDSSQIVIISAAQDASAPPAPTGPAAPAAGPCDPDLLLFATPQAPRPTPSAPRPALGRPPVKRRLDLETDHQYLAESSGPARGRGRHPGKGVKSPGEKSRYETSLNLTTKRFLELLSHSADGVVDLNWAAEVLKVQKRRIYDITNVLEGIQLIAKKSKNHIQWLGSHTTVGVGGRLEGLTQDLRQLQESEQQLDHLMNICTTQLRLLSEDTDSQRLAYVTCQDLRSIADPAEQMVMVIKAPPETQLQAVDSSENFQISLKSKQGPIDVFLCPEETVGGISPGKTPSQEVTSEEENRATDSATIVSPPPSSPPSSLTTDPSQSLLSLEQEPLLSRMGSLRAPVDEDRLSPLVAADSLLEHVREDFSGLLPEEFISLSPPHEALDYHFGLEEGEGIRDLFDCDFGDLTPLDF
How it was run: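 First, HepG2 cells were transfected with reporter transcription units. Next, they were dosed for 24 h. Then RNA was isolated, converted to cDNA, PCR-amplified, FAM-labeled, HpaI-digested and analyzed by capillary electrophoresis.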

[6] = ATG_M_61_CIS: Attagene CIS-FACTORIAL HepG2 Assay for M61 Transcription Factor (Internal Marker) (AID 2282937); conditions: HepG2 Attagene CIS-FACTORIAL M61 internal marker reporter; actives raise or lower the signal
How it was run: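 Endogenous transcription factor activity in HepG2 is read through transiently transfected cis-element reporter units. After 24 h dosing, RNA undergoes reverse transcription, PCR and primer extension with 6-FAM before capillary electrophoresis; DMSO-referenced bidirectional fit.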

[7] = ATG_Ets_CIS: Attagene CIS-FACTORIAL HepG2 Assay for human Erythroblast Transformation Specific (ETS) (AID 2282941); conditions: HepG2 ETS cis-reporter transcription, actives raise or lower the signal
How it was run: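 Multiplexed reporter transcript profiling: HepG2, 24 h treatment, total RNA to cDNA, PCR, 6-FAM labelling, HpaI cut, capillary electrophoresis. Gain- or loss-of-signal fitted against DMSO.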

[8] = target: Hepatocyte nuclear factor 3-beta (Homo sapiens) (UniProt Q9Y261); assay: ATG_FoxA2_CIS: Attagene CIS-FACTORIAL HepG2 Assay for human Forkhead box A2 (FOXA2) (AID 2282942); conditions: HepG2 cis-reporter transcription factor activity, 24 h; actives raise or lower the signal
Sequence of Hepatocyte nuclear factor 3-beta (Homo sapiens) (Q9Y261 whole entry, looked up): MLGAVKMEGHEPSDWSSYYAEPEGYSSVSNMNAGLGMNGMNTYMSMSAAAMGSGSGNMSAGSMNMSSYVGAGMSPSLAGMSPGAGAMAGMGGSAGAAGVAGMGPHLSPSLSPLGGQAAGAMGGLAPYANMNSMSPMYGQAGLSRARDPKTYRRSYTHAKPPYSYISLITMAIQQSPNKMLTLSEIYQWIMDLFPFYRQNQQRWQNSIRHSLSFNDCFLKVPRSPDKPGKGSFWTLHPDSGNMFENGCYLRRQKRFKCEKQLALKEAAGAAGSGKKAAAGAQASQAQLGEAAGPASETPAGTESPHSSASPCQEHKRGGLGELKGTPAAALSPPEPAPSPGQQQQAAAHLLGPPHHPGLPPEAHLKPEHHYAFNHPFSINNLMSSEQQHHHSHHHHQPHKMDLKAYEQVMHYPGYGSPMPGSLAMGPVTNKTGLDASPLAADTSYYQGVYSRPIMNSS
How it was run: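 Reporter transcript induction is measured by fluorescence after capillary electrophoresis of RT-PCR products from HepG2 cells exposed 24 h. Cis-regulated reporter units report endogenous factor activity; curves fitted both directions against DMSO.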

[9] = ATG_FoxO_CIS: Attagene CIS-FACTORIAL HepG2 Assay for human Forkhead box O (FoxO) (AID 2282943); conditions: HepG2 Attagene cis-reporter, FoxO element, mRNA; actives raise or lower the signal
How it was run: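 HepG2 cells transiently transfected with cis-promoter-driven multiple reporter transcription units; 24 h after chemical dosing, reporter mRNA quantified by RT-PCR, fluorescent primer extension, HpaI digestion and capillary electrophoresis. Bidirectional fitting versus DMSO baseline.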

[10] = ATG_GATA_CIS: Attagene CIS-FACTORIAL HepG2 Assay for human GATA Binding Protein (AID 2282944); conditions: HepG2 GATA cis-element reporter, Attagene multiplex mRNA; actives raise or lower the signal
How it was run: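 DMSO serves as negative control and baseline for bidirectional fitting of reporter mRNA changes. HepG2 cells bearing transiently transfected cis-promoter reporters were exposed 24 h; transcripts detected via RT-PCR and capillary electrophoresis.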

[11] = ATG_GLI_CIS: Attagene CIS-FACTORIAL HepG2 Assay for human Zinc Finger Protein GLI1 (AID 2282945); conditions: HepG2, Attagene cis-factorial reporter mRNA, GLI element; actives raise or lower the signal
How it was run: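 HepG2 cells transiently transfected with cis-promoter multiplexed reporter units report endogenous transcription factor activity. After 24 h chemical exposure, reporter mRNA was quantified by RT-PCR, 6-FAM labelling, HpaI digestion and capillary electrophoresis, with bidirectional fitting against DMSO.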

[12] = target: Bile acid receptor (Homo sapiens) (UniProt Q96RI1); assay: ATG_IR1_CIS: Attagene CIS-FACTORIAL HepG2 Assay for human Nuclear Receptor Subfamily 1 Group H Member 4 (NR1H4), IR1 submotif (AID 2282946); conditions: IR1 reporter transcription, actives raise or lower the signal
Sequence of Bile acid receptor (Homo sapiens) (Q96RI1 whole entry, looked up): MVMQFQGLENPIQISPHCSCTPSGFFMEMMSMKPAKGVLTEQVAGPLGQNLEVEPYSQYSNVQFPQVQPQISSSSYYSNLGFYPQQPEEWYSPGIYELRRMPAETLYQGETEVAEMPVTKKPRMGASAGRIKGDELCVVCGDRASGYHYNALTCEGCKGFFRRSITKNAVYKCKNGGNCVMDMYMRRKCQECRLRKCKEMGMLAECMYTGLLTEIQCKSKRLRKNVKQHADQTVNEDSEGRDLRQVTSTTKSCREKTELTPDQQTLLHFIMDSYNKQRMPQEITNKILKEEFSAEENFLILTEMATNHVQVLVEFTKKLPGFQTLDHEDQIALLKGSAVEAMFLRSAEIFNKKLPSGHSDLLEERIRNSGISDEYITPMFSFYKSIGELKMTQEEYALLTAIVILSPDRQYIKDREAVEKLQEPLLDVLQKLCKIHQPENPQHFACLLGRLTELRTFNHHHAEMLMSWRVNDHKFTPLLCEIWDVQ
How it was run: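 Readout: reporter transcript levels by RT-PCR with fluorescent capillary electrophoresis, from HepG2 cells transiently transfected with multiplexed cis-regulated reporters and dosed 24 h. Gain- or loss-of-signal fitted versus DMSO negative control.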

[13] = ATG_GRE_CIS: Attagene CIS-FACTORIAL HepG2 Assay for human Glucocorticoid Response Elements (GRE) (AID 2282947); conditions: HepG2 GRE cis-reporter, Attagene multiplex mRNA; actives raise or lower the signal
How it was run: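 Cells (HepG2) bearing transfected cis-promoter reporter transcription units were treated with chemical for 24 hours. Reporter mRNA was measured via RT-PCR with capillary electrophoresis, and activity was fitted in both directions relative to DMSO.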

[14] = ATG_ISRE_CIS: Attagene CIS-FACTORIAL HepG2 Assay for human Interferon Regulatory Factor 1 (IRF1) binding to an Interferon-Stimulated Response Element (ISRE) (AID 2282948); conditions: HepG2 ISRE cis-reporter (Attagene), mRNA transcription readout; actives raise or lower the signal
How it was run: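 Signal reflects induction or loss of ISRE-linked reporter mRNA in transiently transfected HepG2 cells after a 24 h treatment, detected by fluorescent RT-PCR fragments on capillary electrophoresis and normalised to DMSO.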

[15] = ATG_M_32_CIS: Attagene CIS-FACTORIAL HepG2 Assay for M32 Transcription Factor (Internal Marker) (AID 2282949); conditions: HepG2 Attagene cis-factorial M32 reporter, mRNA; actives raise or lower the signal;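 also: background control marker of the multiplexed CIS panel rather than a real target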
How it was run: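 HepG2 human liver cells transiently transfected with cis-promoter-driven multiple reporter transcription units, dosed 24 h. Reporter mRNA quantified by RT-PCR, FAM-labelled primer extension, HpaI digest and capillary electrophoresis; bidirectional fit versus DMSO baseline.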

[16] = ATG_M_06_CIS: Attagene CIS-FACTORIAL HepG2 Assay for M06 Transcription Factor (Internal Marker) (AID 2282950); conditions: HepG2 Attagene CIS-FACTORIAL M06 internal marker reporter; actives raise or lower the signal
How it was run: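 Fluorescence-labelled RT-PCR products from cis-promoter reporter units, cut with HpaI and resolved by capillary electrophoresis, give the signal. Cells are human HepG2, dosed for 24 h. Serves as background control, fitted relative to DMSO.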

[17] = ATG_EGR_CIS: Attagene CIS-FACTORIAL HepG2 Assay for human Early Growth Response 1 (EGR1) (AID 2282938); conditions: HepG2 Attagene CIS-FACTORIAL EGR reporter mRNA; actives raise or lower the signal
How it was run: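 Activity is taken as induction or loss of reporter mRNA versus DMSO, fitted bidirectionally. Transcripts from cis-regulated reporter units in transiently transfected HepG2 were measured after 24 h by RT-PCR with capillary electrophoresis.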

[18] = ATG_M_19_CIS: Attagene CIS-FACTORIAL HepG2 Assay for M19 Transcription Factor (Internal Marker) (AID 2282939); conditions: HepG2 Attagene CIS-FACTORIAL M19 internal marker reporter; actives raise or lower the signal
How it was run: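 Following a 24 h exposure, RNA from transfected HepG2 cells was reverse-transcribed, PCR-amplified with reporter-specific primers, end-labelled with 6-FAM and HpaI-digested before capillary separation. Values represent gain or loss versus DMSO.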

[19] = ATG_E_Box_CIS: Attagene CIS-FACTORIAL HepG2 Assay for human Enhancer Box (E-box) (AID 2282936); conditions: HepG2 E-box cis-reporter transcription, actives raise or lower the signal
How it was run: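 Endogenous transcription factor activity was sensed in human HepG2 liver cells through transfected cis-promoter reporter units. After 24 h of dosing, total RNA was reverse-transcribed and reporter cDNA resolved by capillary electrophoresis.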

[20] = ATG_ERE_CIS: Attagene CIS-FACTORIAL HepG2 Assay for Estrogen Response Element (ERE) (AID 2282940); conditions: HepG2 ERE cis-reporter, Attagene RNA transcript; actives raise or lower the signal
How it was run: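 HepG2, transient cis-reporter units, 24 h exposure. RNA isolated, oligo(dT) RT, reporter-specific PCR, FAM extension, HpaI cut, CE detection. Gain/loss-of-signal vs DMSO.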

Measured: AC50

C[CH2][Hg][S]c1ccccc1C(=O)O
active: [2] 4.81 µM | [4] 1.11 µM | [7] 3.71 µM | [9] 2.29 µM | [10] 1.99 µM | [14] 6.49 µM
not listed: [17] | [18] | [19] | [20]
inactive: all other assays above

CCOC(=O)C(SP(=S)(OC)OC)c1ccccc1 (configuration not stated)
not listed: [10] | [19] | [20]
inactive: all other assays above

CCCSP(=S)(OCC)Oc1ccc(Cl)cc1Cl (configuration not stated)
active: [1] 31.7 µM | [20] 10.3 µM
not listed: [5] | [12]
inactive: all other assays above

CC1(C)[C@H](/C=C2\CCSC2=O)[C@@H]1C(=O)OCc1coc(Cc2ccccc2)c1
active: [1] 144 µM | [17] 19 µM
not listed: [5] | [12] | [18]
inactive: all other assays above

Clc1cc(C(Cl)(Cl)Cl)cnc1Cl
active: [1] 12.6 µM | [19] 4.54 µM | [17] 8.77 µM | [14] 9.08 µM
not listed: [5] | [13]
inactive: all other assays above

NNCCO
active: [20] 25.4 µM
not listed: [5] | [13]
inactive: all other assays above

Oc1ccc(Cc2ccc(O)cc2)cc1
active: [20] 0.774 µM
not listed: [5] | [12] | [16]
inactive: all other assays above

O=S1(=O)OC(c2cc(Br)c(O)c(Br)c2)(c2cc(Br)c(O)c(Br)c2)c2ccccc21
not listed: [5] | [6]
inactive: all other assays above

COc1ccccc1N
not listed: [5] | [10] | [12] | [13] | [20]
inactive: all other assays above

BrCCCCBr
not listed: [5] | [12]
inactive: all other assays above

CC(C)CC(C)(c1ccc(O)cc1)c1ccc(O)cc1
active: [1] 11.1 µM | [17] 17.5 µM | [14] 11.1 µM
not listed: [5] | [10] | [20]
inactive: all other assays above

Cc1cc(Cl)ccc1O
not listed: [16] | [18] | [19] | [20]
inactive: all other assays above

O=C(CCl)NCO
not listed: [5] | [12] | [13] | [15] | [17]
inactive: all other assays above

Cc1cccc(N=Nc2ccc(N(C)C)cc2)c1
not listed: [5] | [12] | [18]
inactive: all other assays above

Reference: PubChem BioAssay (EPA / NIEHS)
